# Experiments:
# [1] = molecular target: Sphingosine kinase 1 (Homo sapiens) (UniProt Q9NYA1); details: at 1 µM;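 note: mean SPHK1 inhibition value reported from the GSK PKIS kinase panel screen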
# [2] = molecular target: T1, Sphingosine kinase 2 (Homo sapiens) (UniProt Q9NRA0); details: at 0.1 µM
# T1 sequence (whole entry): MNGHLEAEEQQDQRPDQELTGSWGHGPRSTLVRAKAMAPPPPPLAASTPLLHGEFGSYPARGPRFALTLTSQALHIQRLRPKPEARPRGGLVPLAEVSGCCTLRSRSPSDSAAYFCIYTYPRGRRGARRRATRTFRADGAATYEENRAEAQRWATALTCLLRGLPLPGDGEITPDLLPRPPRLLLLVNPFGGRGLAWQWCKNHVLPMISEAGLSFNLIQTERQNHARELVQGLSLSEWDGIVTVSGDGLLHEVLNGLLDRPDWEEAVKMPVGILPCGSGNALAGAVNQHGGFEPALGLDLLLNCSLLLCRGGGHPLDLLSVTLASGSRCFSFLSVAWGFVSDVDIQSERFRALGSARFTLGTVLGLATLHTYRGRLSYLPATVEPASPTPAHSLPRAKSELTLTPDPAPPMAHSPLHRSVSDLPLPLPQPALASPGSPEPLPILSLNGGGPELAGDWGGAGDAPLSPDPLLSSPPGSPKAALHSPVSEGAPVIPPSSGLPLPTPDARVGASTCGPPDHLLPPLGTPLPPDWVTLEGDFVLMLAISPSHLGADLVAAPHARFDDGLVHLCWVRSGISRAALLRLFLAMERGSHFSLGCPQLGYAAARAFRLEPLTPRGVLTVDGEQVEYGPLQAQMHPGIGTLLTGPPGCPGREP
# [3] = molecular target: T1, Sphingosine kinase 2 (Homo sapiens); details: at 1 µM
# [4] = molecular target: Casein kinase II subunit alpha (Homo sapiens) (UniProt P68400); details: at 0.1 µM
# Sequence of Casein kinase II subunit alpha (Homo sapiens) (P68400 whole entry, looked up): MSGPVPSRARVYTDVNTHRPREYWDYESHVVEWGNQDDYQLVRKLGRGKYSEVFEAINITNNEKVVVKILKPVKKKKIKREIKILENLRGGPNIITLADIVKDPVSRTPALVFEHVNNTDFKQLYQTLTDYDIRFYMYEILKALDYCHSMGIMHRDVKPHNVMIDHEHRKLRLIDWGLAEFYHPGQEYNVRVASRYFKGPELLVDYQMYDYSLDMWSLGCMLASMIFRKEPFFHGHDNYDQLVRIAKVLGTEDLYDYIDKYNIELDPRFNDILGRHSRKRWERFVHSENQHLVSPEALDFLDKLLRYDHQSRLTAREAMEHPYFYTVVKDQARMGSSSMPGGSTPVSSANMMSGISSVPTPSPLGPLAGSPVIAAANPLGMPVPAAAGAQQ
# [5] = molecular target: Casein kinase II subunit alpha (Homo sapiens) (UniProt P68400); details: at 1 µM
# [6] = molecular target: T2, Inhibitor of nuclear factor kappa-B kinase subunit alpha (Homo sapiens) (UniProt O15111); details: at 0.1 µM
# T2 sequence (whole entry): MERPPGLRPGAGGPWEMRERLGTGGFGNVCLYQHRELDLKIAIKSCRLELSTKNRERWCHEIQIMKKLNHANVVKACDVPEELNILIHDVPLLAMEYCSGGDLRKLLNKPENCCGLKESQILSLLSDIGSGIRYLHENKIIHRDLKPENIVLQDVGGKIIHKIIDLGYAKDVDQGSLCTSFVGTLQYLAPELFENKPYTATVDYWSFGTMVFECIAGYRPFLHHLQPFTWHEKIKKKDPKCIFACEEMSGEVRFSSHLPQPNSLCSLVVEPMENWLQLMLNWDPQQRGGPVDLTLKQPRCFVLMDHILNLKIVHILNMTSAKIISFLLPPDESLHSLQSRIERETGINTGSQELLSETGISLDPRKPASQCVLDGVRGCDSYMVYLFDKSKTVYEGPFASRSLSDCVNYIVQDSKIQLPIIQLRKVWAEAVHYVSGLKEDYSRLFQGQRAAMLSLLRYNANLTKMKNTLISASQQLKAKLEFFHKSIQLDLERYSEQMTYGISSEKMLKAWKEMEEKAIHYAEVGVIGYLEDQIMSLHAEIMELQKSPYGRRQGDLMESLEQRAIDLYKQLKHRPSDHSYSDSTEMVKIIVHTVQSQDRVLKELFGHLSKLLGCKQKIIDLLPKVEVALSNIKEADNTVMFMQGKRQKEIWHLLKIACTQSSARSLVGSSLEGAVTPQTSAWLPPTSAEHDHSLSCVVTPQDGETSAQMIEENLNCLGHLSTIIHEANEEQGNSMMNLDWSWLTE
# [7] = molecular target: T2, Inhibitor of nuclear factor kappa-B kinase subunit alpha (Homo sapiens); details: at 1 µM
# [8] = molecular target: T3, Inhibitor of nuclear factor kappa-B kinase subunit beta (Homo sapiens) (UniProt O14920); details: at 0.1 µM
# T3 sequence (whole entry): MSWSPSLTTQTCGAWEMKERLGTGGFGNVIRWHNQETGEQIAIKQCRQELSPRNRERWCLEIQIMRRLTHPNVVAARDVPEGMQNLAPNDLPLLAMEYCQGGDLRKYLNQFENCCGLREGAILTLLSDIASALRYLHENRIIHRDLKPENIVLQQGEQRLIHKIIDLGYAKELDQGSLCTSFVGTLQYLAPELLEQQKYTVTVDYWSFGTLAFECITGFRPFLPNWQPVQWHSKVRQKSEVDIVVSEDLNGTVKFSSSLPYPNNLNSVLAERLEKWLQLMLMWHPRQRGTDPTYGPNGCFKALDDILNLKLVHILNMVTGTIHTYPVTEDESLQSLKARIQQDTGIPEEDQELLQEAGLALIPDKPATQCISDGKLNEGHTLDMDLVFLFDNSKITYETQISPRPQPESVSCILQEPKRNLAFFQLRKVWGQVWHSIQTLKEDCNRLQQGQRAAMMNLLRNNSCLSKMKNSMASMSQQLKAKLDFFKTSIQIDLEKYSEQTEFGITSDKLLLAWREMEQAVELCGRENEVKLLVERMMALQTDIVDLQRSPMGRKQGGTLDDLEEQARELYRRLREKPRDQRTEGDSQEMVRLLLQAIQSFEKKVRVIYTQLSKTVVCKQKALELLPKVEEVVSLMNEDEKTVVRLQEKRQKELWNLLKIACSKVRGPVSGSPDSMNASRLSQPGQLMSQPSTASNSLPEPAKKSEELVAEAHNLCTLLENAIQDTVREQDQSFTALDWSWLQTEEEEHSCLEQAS
# [9] = molecular target: T3, Inhibitor of nuclear factor kappa-B kinase subunit beta (Homo sapiens); details: at 1 µM
# [10] = molecular target: T4, Inhibitor of nuclear factor kappa-B kinase subunit epsilon (Homo sapiens) (UniProt Q14164); details: at 0.1 µM;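 note: mean inhibition of IKKε reported, from the GSK PKIS dataset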
# T4 sequence (whole entry): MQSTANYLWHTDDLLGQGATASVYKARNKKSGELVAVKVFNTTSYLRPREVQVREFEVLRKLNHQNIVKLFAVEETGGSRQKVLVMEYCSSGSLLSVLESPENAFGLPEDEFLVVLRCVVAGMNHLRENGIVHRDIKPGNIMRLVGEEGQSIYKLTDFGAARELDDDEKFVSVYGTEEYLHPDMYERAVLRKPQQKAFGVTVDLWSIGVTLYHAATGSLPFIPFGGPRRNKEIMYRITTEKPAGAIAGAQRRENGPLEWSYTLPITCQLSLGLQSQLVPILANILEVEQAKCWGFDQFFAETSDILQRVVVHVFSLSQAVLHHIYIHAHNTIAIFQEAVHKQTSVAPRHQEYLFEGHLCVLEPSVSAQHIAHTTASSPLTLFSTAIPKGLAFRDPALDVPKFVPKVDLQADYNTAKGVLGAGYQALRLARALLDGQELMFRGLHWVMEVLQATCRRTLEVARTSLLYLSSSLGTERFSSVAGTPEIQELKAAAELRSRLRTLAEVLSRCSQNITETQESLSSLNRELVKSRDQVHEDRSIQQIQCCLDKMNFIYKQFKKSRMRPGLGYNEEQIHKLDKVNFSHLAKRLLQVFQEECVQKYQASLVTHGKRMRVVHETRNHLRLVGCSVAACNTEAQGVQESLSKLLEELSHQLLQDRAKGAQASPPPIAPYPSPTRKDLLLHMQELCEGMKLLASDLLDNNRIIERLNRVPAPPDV
# Sequence of Sphingosine kinase 1 (Homo sapiens) (Q9NYA1 whole entry): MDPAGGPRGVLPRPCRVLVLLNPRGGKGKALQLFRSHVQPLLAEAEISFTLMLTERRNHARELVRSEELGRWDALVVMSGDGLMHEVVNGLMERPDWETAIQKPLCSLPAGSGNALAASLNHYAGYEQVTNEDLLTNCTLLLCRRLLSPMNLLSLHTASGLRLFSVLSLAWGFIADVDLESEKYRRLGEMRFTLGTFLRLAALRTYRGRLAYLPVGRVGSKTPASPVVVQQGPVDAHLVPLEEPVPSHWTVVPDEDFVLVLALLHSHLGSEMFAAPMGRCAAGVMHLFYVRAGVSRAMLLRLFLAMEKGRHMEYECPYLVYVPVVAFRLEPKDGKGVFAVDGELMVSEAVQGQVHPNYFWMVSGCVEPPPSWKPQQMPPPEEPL
structure (smiles),measurement,setting,value
NS(=O)(=O)c1ccc(-c2cc3ccncc3cc2OCc2ccccc2)cc1,inhibition,[1],-2.02%
same,inhibition,[2],-0.23%
same,inhibition,[3],1%
same,inhibition,[4],5.15%
same,inhibition,[5],12.6%
same,inhibition,[6],0.99%
same,inhibition,[7],8.71%
same,inhibition,[8],8.26%
same,inhibition,[9],21.9%
same,inhibition,[10],5.72%

# From ChEMBL document CHEMBL1961873, “Compounds: GSK PKIS; Assays: Nanosyn kinase panel” (2012)
